Assay outcomes deposited in PubChem by NMMLSC.
MEKK3 PB1 HTS: modulators of MEKK3-MEK5 PB1 binding, primary screen, biochemical, wildtype MEKK3, multiplex bead flow cytometry, Alexa488-MEK5. hit rate 1.4% among 290,000. AID 1529, 2009. binding response (% of control), % at 10 µM. bead-based flow cytometry, Alexa488-MEK5 binding to MEKK3; actives lie on both sides; 0 = blocked by unlabeled MEK5, 100 = vehicle;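 active means binding response more than 3 SD above or below the average of its plate-row segment, actives on both sides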;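 further: Alexa488 bead fluorescence after subtracting the streptavidin-only scavenger bead signal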
GRK2 inh: compounds blocking aptamer binding on GRK2 – biochemical, human GRK2, bead flow cytometry, HTS, primary screen; AID 488847, 2010; FAM-aptamer displacement from GRK2; Beta-adrenergic receptor kinase 1 (Homo sapiens), P25098; inhibition of aptamer binding, % at 10 µM; hit rate 0.59% among 330,000;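 active means inhibition of aptamer binding above 40%, roughly 3 SD of noise, on plates passing a quality check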;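 further: median bead fluorescence of bound FAM aptamer so fluorescent compounds give negative values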
MEKK2mut PB1 HTS: MEK5 binding signal on mutant MEKK2 PB1, primary screen, biochemical, multiplex bead flow cytometry, Alexa488-MEK5 | percent response, % at 10 µM | hit rate 0.35% among 290,000 | Alexa488-MEK5 binding to MEKK2 mutant; in the data active means percent response above about 24%, passing the limit was not always enough
Beta2AR agonist: beta2AR agonists driving receptor internalization, primary screen, cell-based, FAP fluorogen, flow cytometry. hit rate 0.43% among 340,000. response, % (concentration not given with the values). Beta-2 adrenergic receptor (Homo sapiens), P07550. Am2.2-beta2AR cells. AID 504454, 2011;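 active means response above a set limit, near 3 SD of response in nonfluorescent compounds, cut at about 42% in these data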
Target sequence (P07550 whole entry, looked up): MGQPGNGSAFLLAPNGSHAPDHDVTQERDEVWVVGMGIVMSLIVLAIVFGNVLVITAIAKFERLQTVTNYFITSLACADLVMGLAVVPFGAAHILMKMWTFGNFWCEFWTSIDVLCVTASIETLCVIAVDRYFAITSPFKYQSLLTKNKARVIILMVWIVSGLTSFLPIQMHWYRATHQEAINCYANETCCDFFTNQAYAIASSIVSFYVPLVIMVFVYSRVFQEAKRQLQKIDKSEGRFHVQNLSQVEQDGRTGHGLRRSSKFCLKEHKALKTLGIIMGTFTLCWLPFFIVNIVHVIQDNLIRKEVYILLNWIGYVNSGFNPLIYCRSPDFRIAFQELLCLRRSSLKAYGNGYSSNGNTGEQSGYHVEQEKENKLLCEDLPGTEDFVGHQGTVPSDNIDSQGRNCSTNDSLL
MEKK2wt PB1 HTS: modulators of MEK5 binding to wildtype MEKK2, primary screen, biochemical, multiplex bead flow cytometry, Alexa488-MEK5 | Alexa488-MEK5 binding to MEKK2 WT; actives lie on both sides | binding response (% of control), % at 10 µM | hit rate 1.1% among 290,000; in the data active means binding response below about 67% or above about 130%
MEKK2wt confirm: modulators of MEK5 binding to wildtype MEKK2, confirmation, biochemical, single concentration, multiplex bead flow cytometry; hit rate 2.4% among 5,900; AID 1892, 2009; binding response (% of control), % at 10 µM; shares compounds with MEKK3 PB1 HTS; Alexa488-MEK5 binding to MEKK2 WT; actives lie on both sides; in the data active means binding response below about 16% or above about 210%; inactive means in between
MEKK2mut-MEK5: mutant MEKK2 PB1-MEK5 binding signal retest – biochemical, single concentration, multiplex bead flow cytometry, confirmation; shares compounds with MEKK3 PB1 HTS; hit rate 2% among 5,900; Alexa488-MEK5 binding to MEKK2 mutant; percent response, % at 10 µM; in the data active means percent response mostly above about 71%, no sharp cut-off; inactive means mostly below about 38%;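 further: higher means compound restores mutant binding toward wildtype level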
MEKK3 confirm: MEKK3 wild-type PB1 binding to MEK5, inhibitors, confirmation, biochemical, bead multiplex flow cytometry, single concentration, wildtype; Alexa488-MEK5 binding to MEKK3; active compounds read low; shares compounds with MEKK3 PB1 HTS; hit rate 1.8% among 5,900; binding response (% of control), % at 10 µM; AID 1894, 2009;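 active means binding response below 72% of control, or above a set upper limit, though filed actives all read lower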;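 further: 100% = DMSO only wells and 0% = binding blocked by excess unlabeled MEK5; lower values mean stronger disruption of MEK5 binding to MEKK3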
Starred values were filed as active, the others as inactive; i = inactive; / = not tested or not shown; [ ] = another dose, or the depositor's remark. Most compounds without a hit are left out; they make up all but 2.9% or so of the library.

SMILES | MEKK3 PB1 HTS | GRK2 inh | MEKK2mut PB1 HTS | Beta2AR agonist | MEKK2wt PB1 HTS | MEKK2wt confirm | MEKK2mut-MEK5 | MEKK3 confirm
COc1cccc(NC(=O)CN2C(=O)c3cccnc3Oc3ccc(Cl)cc32)c1 | 101 | 0 | 0 | -5 | 98 | / | / | /
CN(Cc1ccccc1)C(=O)c1ccc(NC(=O)Cc2ccc(NC(=O)C3CCN(S(=O)(=O)c4cccc([N+](=O)[O-])c4)CC3)cc2)cc1 | / | / | / | 1 | / | / | / | /
Cc1cc(C)cc(OCc2nnc(SCC(=O)N3CCCCC3)o2)c1 | 102 | 0 | 1 | -2 | 96 | / | / | /
Cc1cc(C)cc(N(C(=O)c2cc3ccccc3oc2=O)C2C=CS(=O)(=O)C2)c1 (configuration not stated) | 141* | 0 | 0 | -7 | 110 | 106 | 2 | 101
COc1cc(/C=C/C(=O)Nc2ccncc2)cc(OC)c1OC | 146* | 0 | 0 | -5 | 106 | 112 | 3 | 106
Cc1sc2nc(CN3CCOCC3)nc(Cl)c2c1C | 102 | 0 | 1 | -2 | 101 | / | / | /
CC1=C(C)Cc2c(OC(=O)c3ccccc3)ccc(OC(=O)c3ccccc3)c2C1 | 42*[inhibitor] | 2 | 8 | / | 51 | 101 | 2 | 98
CCOC(=O)c1ccccc1-n1c(C)cc(C2N=C(N)Nc3nc4ccccc4n32)c1C (configuration not stated) | 113 | 2 | 29 | 16 | 146* | 153 | 29 | 106
O=C(CN(C(=O)CCC(=O)Nc1ccccn1)c1ccccc1F)NCc1ccc2c(c1)OCO2 | 100 | 2 | -3 | -3 | 101 | / | / | /
COc1ccc(CN(CC(=O)NCc2ccccc2)C(=O)CCC(=O)Nc2ccccn2)cc1 | 98 | 0 | -9 | -8 | 96 | / | / | /
CN1CCN(NC(=S)NC(C)(C)CC(C)(C)C)CC1 | 58*[inhibitor] | 0 | -4 | 12 | 77 | 103 | 3 | 105
CCOc1ccc(C(=O)Nc2sc3c(c2C(=O)OC)CC(C)(C)NC3(C)C)cc1 | 105 | 0 | 34 | 2 | 152* | 137 | 13 | 100
CCOC(=O)C(=NCCOC)NNc1cc(Cl)ccc1Cl | 140* | 0 | 0 | -1 | 108 | 104 | -1 | 101
CNC[C@H](CC1CCCCC1)NC[C@H](CO)NCCc1cccc(C(F)(F)F)c1 | 104 | 0 | 6 | 19 | 152* | 156 | 39 | 109
O=C(O)c1ccc(N/N=C/c2cc3ccccc3nc2Cl)cc1 | 102 | 1 | 6 | 3 | 100 | / | / | /
Cc1ccc(C)c(N(C)S(=O)(=O)c2ccc3c(c2)oc(=O)n3C)c1 | 106 | 2 | 4 | -1 | 107 | / | / | /
COc1cc(/C=C2/C(=O)N(c3ccccc3)N=C2C)ccc1OS(=O)(=O)c1ccccc1 | 103 | 0 | 0 | / | 102 | / | / | /
CCCN1C(=O)/C(=C/C=C2\N(CC)c3ccccc3C2(C)C)SC1=S | 68*[inhibitor] | 0 | 151* | i | 134 | 71 | -14 | 90
COc1ccc(C[C@H]2CN3C(=NC[C@@H]3Cc3ccccc3)N2CCNC(=O)c2ccc(C)c(Br)c2)cc1 | 109 | 0 | 132* | 20 | 271* | 200 | 56 | 102
O=C(NC(Cc1c[nH]c2ccccc12)C(=O)Nc1ccc(F)cc1)c1cccs1 (configuration not stated) | 128* | 0 | 3 | -4 | 106 | 97 | -1 | 98
CC(C)(C)C(=O)CN1C(=O)NC(C)(Cc2ccc3c(c2)OCO3)C1=O (configuration not stated) | 98 | 0 | -7 | 9 | 96 | / | / | /
